# Measurements from the supplement of paper PMC3334620.
# Whole data set: some 33,000 sequences, median “E-score (-0.5 to 0.5)” near -0.035, cut for the highest 2% near 0.35. The full list was thinned out, with the highest values kept by preference.
# Biological target: T1, Pdr3 (UniProt P33200)
# T1 sequence: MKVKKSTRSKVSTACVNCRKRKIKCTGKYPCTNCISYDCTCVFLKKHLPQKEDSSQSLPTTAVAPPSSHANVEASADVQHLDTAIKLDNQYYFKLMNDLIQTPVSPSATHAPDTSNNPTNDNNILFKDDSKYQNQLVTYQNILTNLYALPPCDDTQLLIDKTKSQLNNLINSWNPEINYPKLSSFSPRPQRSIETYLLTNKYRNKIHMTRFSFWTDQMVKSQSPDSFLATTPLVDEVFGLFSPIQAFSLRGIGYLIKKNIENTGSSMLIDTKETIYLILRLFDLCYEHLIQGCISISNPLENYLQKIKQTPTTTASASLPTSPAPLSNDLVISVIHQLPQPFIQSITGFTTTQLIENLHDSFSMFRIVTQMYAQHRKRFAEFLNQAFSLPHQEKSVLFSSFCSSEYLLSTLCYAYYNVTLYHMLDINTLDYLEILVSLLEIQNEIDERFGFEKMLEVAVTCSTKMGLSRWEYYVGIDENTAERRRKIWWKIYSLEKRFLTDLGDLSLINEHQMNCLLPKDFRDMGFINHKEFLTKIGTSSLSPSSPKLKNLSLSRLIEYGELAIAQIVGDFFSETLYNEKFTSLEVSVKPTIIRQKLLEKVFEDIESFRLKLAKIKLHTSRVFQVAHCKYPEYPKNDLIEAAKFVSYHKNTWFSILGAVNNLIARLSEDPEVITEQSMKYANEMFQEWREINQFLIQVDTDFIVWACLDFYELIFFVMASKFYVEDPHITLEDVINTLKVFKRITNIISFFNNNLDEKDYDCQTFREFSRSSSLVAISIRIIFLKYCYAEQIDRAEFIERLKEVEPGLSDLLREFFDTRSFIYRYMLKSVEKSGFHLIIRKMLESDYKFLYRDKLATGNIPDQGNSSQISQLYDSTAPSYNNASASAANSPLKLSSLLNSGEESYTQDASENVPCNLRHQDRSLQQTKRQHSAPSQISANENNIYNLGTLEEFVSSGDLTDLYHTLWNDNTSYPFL
# Experiment: PBM E-score (8-mer binding enrichment) (E-score (-0.5 to 0.5)); higher = stronger / more preferred TF binding
# Settings: protein concentration: 200 nM; construct: GST-full length
# Procedure, shortened: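 Detection of bound protein used fluorescent anti-GST, with scans normalised by masliner. The proteins were GST-tagged yeast transcription factors applied at about 100-200 nM to universal all-10-mer Agilent arrays made double-stranded by primer extension. Each ungapped eight-base word, pooled with its reverse complement, was scored with an E-score from the Universal PBM Analysis Suite.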
row,Sequence,PBM E-score
1,CATCCCCA,-0.0591
2,CAGGGGGA,-0.286
3,ACCCGCCC,0.348
4,GACTCGGA,0.39
5,CGCAGAAG,-0.09
6,TATCCTGA,-0.107
7,GGACGGAC,0.293
8,TGGATACA,-0.189
9,CGGAATAA,0.422
10,CTCCGCGA,0.258
11,GAGTGCTA,-0.0621
12,ACGTCAGG,-0.326
13,CCGGAAGA,0.403
14,AGCCCAAT,-0.194
15,CGGGGGCC,0.142
16,ACATATCT,0.0252
17,CCTATCCC,0.188
18,GCGAGAGA,-0.148
19,CCGAAGCC,0.245
20,ACACAGTC,-0.0508
21,AACCGCTG,-0.114
22,CACCAAAA,-0.054
23,AAGATGAC,-0.202
24,CACCGCTC,0.0532
25,CCCGACCA,0.155

row,Sequence,PBM E-score
1,AGCGGAAA,0.391
2,CGCTATCA,0.0421
3,ATATTCCA,0.128
4,CGGACGAA,0.372
5,ATTCCCCG,0.28
6,ACGGAACC,0.487
7,CTTTCTGC,-0.0975
8,GCCGCGGC,0.484
9,CGGGCGTA,0.0837
10,CTGCGGCA,0.0359
11,GCGCGCGC,0.388
12,AATTCGAA,-0.148
13,TCAACACA,-0.0355
14,CTGAAATC,0.0707
15,CAACCGGA,0.379
16,ACGGAGTC,0.193
17,AGATCGTA,-0.304
18,CTGGCCAA,0.0275
19,ACGTTTTA,-0.16
20,CGCCACAA,-0.0528
21,ATCCCGAG,0.395
22,CGGGAACA,0.358
23,AGCGGGGA,0.0517
24,CTAGAACA,0.0618
25,CCGGGAGG,0.334

row,Sequence,PBM E-score
1,GCGACACA,-0.0561
2,CTTTTAAA,-0.00725
3,GCGGGACC,0.323
4,GACGGAGC,0.213
5,CCGGGTAA,0.397
6,CTGCCGGC,0.339
7,CCGCGCGG,0.473
8,CATCCGGA,0.426
9,ATCCGTGA,0.306
10,AGCGAAGG,-0.0572
11,CCGGCGGC,0.325
12,ATCTTCGA,-0.115
13,CGGGGACG,0.124
14,ACGCAAGT,-0.255
15,AAGCGCTT,0.21
16,CTCGCGAG,0.192
17,GTACCGGA,0.318
18,ACCTGACT,-0.131
19,TATCCGCA,0.335
20,AAGCTGTC,-0.208
21,AGGAACCG,0.123
22,ATTCCTGC,0.221
23,CACACCGC,0.166
24,ATCCCGGG,0.455
25,GCCGGAGC,0.236

row,Sequence,PBM E-score
1,AACTTCCT,-0.108
2,CCCCGGCG,0.162
3,GGATACCA,0.212
4,AACGGTAT,-0.0131
5,AATCGACG,0.058
6,ACCCGGGC,0.424
7,AGGGATTC,-0.0434
8,CGGGATTA,0.404
9,CCTCGGCA,0.238
10,CGAACGGC,0.177
11,GCTACTAC,0.146
12,GATAGTGC,-0.0798
13,AGGCCATA,-0.0791
14,GGCCGGTA,0.274
15,GGGAATTA,0.118
16,AGCACGAG,0.0609
17,ACGTTACG,-0.211
18,AGCCGGAG,0.362
19,CACTCATG,-0.257
20,ACATCGCG,0.0219
21,CCCCGGAA,0.421
22,ATGTCGGC,-0.0499
23,AATTTAAT,0.128
24,AGGGTCAA,-0.0253
25,GTAACGGA,0.397

row,Sequence,PBM E-score
1,GAACCGGA,0.416
2,CACCGTCA,0.00596
3,TCCGCGCA,0.397
4,CAACGGAG,0.307
5,CAGTGAGG,-0.309
6,ATGTTGCG,0.091
7,AGCCGGTA,0.199
8,GTAGCGTA,-0.0161
9,CAGCCCGC,0.00736
10,GCACGGCA,0.103
11,CGCACCAG,0.133
12,TCAGGAAA,-0.128
13,TCCGGACA,0.447
14,AGGGCCCG,0.182
15,ACTTCCCC,-0.132
16,CGCGGCAA,0.341
17,AATCCTCA,-0.244
18,CCGCCGAA,0.277
19,CAATTCCA,0.0797
20,AGGGTTCC,0.249
21,ATCGCCGC,0.166
22,TCCGGGAA,0.386
23,CCCATGGA,-0.0126
24,ATCCGCAA,0.222
25,GGGCCCCA,0.092

row,Sequence,PBM E-score
1,ACTACGGA,0.362
2,ACAAAGTA,-0.0427
3,CCATTCCC,0.101
4,AACAGGGT,-0.0562
5,AGCCGGAC,0.345
6,CTTTCCGC,0.384
7,GCATCCTA,0.00911
8,CGGCAGCC,0.358
9,AACGGAAA,0.464
10,CCGTGTCC,0.356
11,AGAGGCCG,-0.105
12,CTGGATCC,0.285
13,AGTTTCCG,0.452
14,ATTCCCGA,0.212
15,CCGAAAGC,0.136
16,CGGCATTA,0.357
17,GGGGCGGA,0.359
18,ATGGACAC,0.0372
19,CGGCCTAC,0.158
20,AATGCCGT,0.36
21,GGGCGGTA,0.195
22,AAAAATGG,0.0817
23,AACGTCAA,-0.146
24,ATTGCGAA,-0.0818
25,AGATCTCC,0.0532

row,Sequence,PBM E-score
1,ACATTCCA,-0.0365
2,TAACGGTA,0.0452
3,CACTTTAG,-0.149
4,ACCCGTGA,0.0325
5,CCGGCGCC,0.37
6,CGGACGGA,0.367
7,GCTTCCGA,0.405
8,ATATCTGC,-0.044
9,ATGGAAAA,0.0967
10,AAGATAGA,-0.184
11,CGGGTCAA,0.387
12,CGTCGGAG,0.178
13,AGGGATCC,0.196
14,AGTCGACC,0.0168
15,CCCTGACA,-0.222
16,TATCCCGA,0.305
17,ACTACCGA,-0.0714
18,TAGCGGCA,0.107
19,TGCAATAA,-0.00943
20,ATGCGCTG,-0.0256
21,GTGGTGGA,-0.0783
22,GGCCGAAA,0.199
